Experimental data taken from PubChem BioAssay AID1159580 (chemical genetic matrix, 2015).
The whole screen tested about 5,500 compounds, of which about 2,000 (36%) were called active. Inconclusive results (about 18%) are left out. No stated cut-off is given here; in the data, active means normalized growth mostly below about 0.91 (no sharp cut-off); inconclusive means no clear call, values can overlap the other calls; inactive means mostly above about 0.92. This is one part of the list.

Assay: chemical genetic growth profiling, strain panel (AID 1159580);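 further: tested at 20 µM; growth read once vehicle control cultures reached saturation at 30 °C; 1 = growth at the plate median or of vehicle wells; lower values mean less growth of the strain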
Settings: S. cerevisiae deletion strains, growth OD

Measured: normalized growth

COc1ccc2c(c1)c(CC(=O)O)c(C)n2Cc1ccc(Cl)cc1
inactive: locus YAL013W, strain DEP1, hits give low values 0.994 | locus YAL040C, strain CLN3, hits give low values 0.96 | locus YCL061C, strain MRC1 (second series), hits give low values 1 | locus YDR150W, strain NUM1, hits give low values 1.02 | locus YDR363W, strain ESC2, hits give low values 0.972 | locus YER002W, strain NOP16, hits give low values 0.999 | locus YGR078C, strain PAC10, hits give low values 0.981 | locus YGR229C, strain SMI1, hits give low values 0.941 | locus YMR307W, strain GAS1, hits give low values 1 | locus YNL175C, strain NOP13, hits give low values 0.966 | locus YNL197C, strain WHI3, hits give low values 0.95 | locus YNL224C, strain SQS1, hits give low values 0.981 | locus YNL322C, strain KRE1, hits give low values 0.994 | locus YOR083W, strain WHI5 (second series), hits give low values 0.953 | locus YPL055C, strain LGE1, hits give low values 0.996 | locus YPL241C, strain CIN2, hits give low values 0.994
